Drawing on PubChem BioAssay (Tox21), this text covers outcome, Potency and max activation for 30 compounds.

Test [1] deals with Thyrotropin-releasing hormone receptor (Homo sapiens) (UniProt P34981). Nature of the test: qHTS assay to identify small molecule agonists of the thyrotropin-releasing hormone receptor (TRHR) signaling pathway (AID 1346891; calls by dose curve; further: series mostly up to about 58 µM). In a few lines:
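HEK293 cells expressing TRHR plated 18 h at 37 C/5% CO2, calcium dye-loaded 2 h at 37 C, then compound added (agonist mode); kinetic calcium fluorescence read 3 min at 1 s intervals; 15 concentrations in triplicate.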
Background: Quantitative high-throughput screening tests each substance at several concentrations.

Test [2] can be described thus: Human pregnane X receptor (PXR) small molecule agonists, qHTS cell viability counter screen (AID 1346977). Further: nearly all actives have a fitted effect of over 50% in size. Further: potency means the concentration at half of the fitted maximal effect. In a few lines: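 PXR-Luc HepG2 cells (2,000/well, 5% charcoal-stripped FBS) preincubated 5 hr, then exposed to compounds 24 hr at 37 C. Viability read in the same wells by CellTiter-Fluor fluorescence, reagent added at 23 hr, 1 hr incubation.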
Test [3] can be described thus: Caspase-3/7 induction in HepG2 cells by small molecules, qHTS assay (AID 1346978). Further: nearly all actives have a fitted effect of over 15% in size. In a few lines: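 Wild-type HepG2 cells, 2,000/well, settled 5 hr at 37 C and 5% CO2, then compound-treated for 17 hr; caspase-3/7 activity read by luminescent Caspase-Glo 3/7 after 30 min at room temperature.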
Test [4] can be described thus: Caspase-3/7 induction in CHO-K1 cells by small molecules, qHTS cell viability counter screen (AID 1346979). Further: nearly all actives have a fitted effect of over 35% in size. Further: potency means the concentration at half of the fitted maximal effect. In a few lines:
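Wild-type CHO-K1 cells (1,500/well) treated with compound after 5 h plating; after 16 h at 37C, viability read as CellTiter-Fluor fluorescence following 1 h reagent incubation, in the same wells as the caspase read.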

The nature of test [5]: Caspase-3/7 induction in CHO-K1 cells by small molecules, qHTS assay (AID 1346980). Further: nearly all actives have a fitted effect of over 15% in size. In a few lines:
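Wild-type CHO-K1 cells exposed to compounds for 17hr at 37 C, 5% CO2. Caspase-3/7 activity then measured by Caspase-Glo 3/7 luminescence after 30min at room temperature.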

Test [6] can be described thus: Caspase-3/7 induction in HepG2 cells by small molecules, qHTS cell viability counter screen (AID 1346981). Further: nearly all actives have a fitted effect of over 30% in size. Further: potency means the concentration at half of the fitted maximal effect. In a few lines:
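In this quantitative HTS counter screen, compounds delivered in DMSO were left on unmodified HepG2 cells for 16 hr at 37 C. Viability was then determined fluorometrically with CellTiter-Fluor, in parallel with caspase-3/7 induction in the same wells.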

The target of test [7] is Nuclear receptor subfamily 1 group I member 2 (Homo sapiens) (UniProt O75469). Nature of the test: Human pregnane X receptor (PXR) small molecule agonists, qHTS assay (AID 1346982). Further: nearly all actives have a fitted effect of over 35% in size. Further: potency means the concentration at half of the fitted maximal effect. In a few lines: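 Reporter HepG2 cells expressing PXR-Luc are cultured in charcoal-stripped FBS (5%), treated with compounds for 24 hr at 37 C, and assayed by ONE-Glo luminescence after 30 min at room temperature.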
Nuclear receptor subfamily 1 group I member 2 (Homo sapiens), sequence (O75469 whole entry, looked up): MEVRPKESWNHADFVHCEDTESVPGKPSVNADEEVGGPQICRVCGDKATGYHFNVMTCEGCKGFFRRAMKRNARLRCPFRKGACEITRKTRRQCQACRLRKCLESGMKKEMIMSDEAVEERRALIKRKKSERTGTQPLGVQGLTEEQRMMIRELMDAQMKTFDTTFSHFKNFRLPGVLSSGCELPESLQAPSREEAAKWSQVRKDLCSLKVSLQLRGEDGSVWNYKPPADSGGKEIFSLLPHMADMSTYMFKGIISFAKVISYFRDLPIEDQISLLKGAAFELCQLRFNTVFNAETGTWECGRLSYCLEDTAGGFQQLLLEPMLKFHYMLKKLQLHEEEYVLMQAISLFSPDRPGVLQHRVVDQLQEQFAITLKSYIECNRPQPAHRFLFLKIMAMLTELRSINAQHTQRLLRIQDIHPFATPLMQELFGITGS

Test [8] concerns the target Nuclear receptor subfamily 1 group I member 2 (Rattus norvegicus) (UniProt Q9R1A7). Kind of test: Rat pregnane X receptor (rPXR) activation by small molecules, qHTS assay (AID 1346983). Further: nearly all actives have a fitted effect of over 20% in size. The conditions noted are these: rPXR luciferase reporter cells, One-Glo luminescence, 24 h; max activation: stronger effect = higher value. In a few lines:
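Cell-based rPXR activation assay: rPXR cells, 2,000 per well, rested 5hr at 37 C, then exposed to compounds in DMSO for 24 hr at 37 C. Luciferase activity read by One-Glo luminescence after 30 min at room temperature.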

The target of test [9] is Nuclear receptor subfamily 1 group I member 2 (Homo sapiens) (UniProt O75469). Nature of the test: CYP3A4 induction through human pregnane X receptor (PXR) by small molecules, qHTS assay (AID 1346984). Further: nearly all actives have a fitted effect of over 40% in size. Further: potency means the concentration at half of the fitted maximal effect. In a few lines:
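Induction measured in HepG2-based DPX-2 cells co-expressing human PXR and a CYP3A4 promoter-driven luciferase. After a 24-hour compound exposure, cells received CYP3A4 luciferin substrate at 3uM final for 3 hours, and light output was then recorded.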

The target is the same in test [10]. Nature of the test: Human pregnane X receptor (PXR) activation by small molecules, qHTS assay (AID 1346985). Further: nearly all actives have a fitted effect of over 40% in size. Further: potency means the concentration at half of the fitted maximal effect. In a few lines: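 DPX-2 cells (HepG2 co-transfected with a PXR response element and a CYP3A4-promoter luciferase construct) were seeded at 2,000 per well, rested 5 hr at 37C, then exposed to DMSO-dissolved compounds for 24 hr. Activation was read as luciferase luminescence.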

Where “and” joins values, the source holds several entries; their conditions need not be identical. Equal entries are not always repeated. Inconclusive results are not listed. More than one record can exist for a structure, and the calls need not agree. Calls of active or inactive are those of the source. Unless noted, the call rests on the fitted dose curve; in most records, active means well fitted curve in the direction sought with a large enough effect in the repeat runs; inconclusive means weak or mixed curves; inactive means no such curve, though single readings can be large; an effect the other way counts as inactive or inconclusive.
On the % scale 0 is the no-effect control and ±100 the full control effect.

Thyrotropin-releasing hormone receptor (Homo sapiens), sequence (P34981 whole entry, looked up): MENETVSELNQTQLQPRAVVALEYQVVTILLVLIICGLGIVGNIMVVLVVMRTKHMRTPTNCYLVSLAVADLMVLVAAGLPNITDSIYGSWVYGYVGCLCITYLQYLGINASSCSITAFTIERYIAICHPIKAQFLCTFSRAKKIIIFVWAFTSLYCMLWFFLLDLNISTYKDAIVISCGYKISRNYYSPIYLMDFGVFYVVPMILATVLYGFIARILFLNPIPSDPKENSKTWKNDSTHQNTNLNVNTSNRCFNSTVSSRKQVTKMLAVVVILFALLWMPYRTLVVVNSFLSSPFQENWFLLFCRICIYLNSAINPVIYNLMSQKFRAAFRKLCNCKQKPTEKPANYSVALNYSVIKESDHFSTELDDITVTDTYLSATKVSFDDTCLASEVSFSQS
Nuclear receptor subfamily 1 group I member 2 (Rattus norvegicus), sequence (Q9R1A7 whole entry, looked up): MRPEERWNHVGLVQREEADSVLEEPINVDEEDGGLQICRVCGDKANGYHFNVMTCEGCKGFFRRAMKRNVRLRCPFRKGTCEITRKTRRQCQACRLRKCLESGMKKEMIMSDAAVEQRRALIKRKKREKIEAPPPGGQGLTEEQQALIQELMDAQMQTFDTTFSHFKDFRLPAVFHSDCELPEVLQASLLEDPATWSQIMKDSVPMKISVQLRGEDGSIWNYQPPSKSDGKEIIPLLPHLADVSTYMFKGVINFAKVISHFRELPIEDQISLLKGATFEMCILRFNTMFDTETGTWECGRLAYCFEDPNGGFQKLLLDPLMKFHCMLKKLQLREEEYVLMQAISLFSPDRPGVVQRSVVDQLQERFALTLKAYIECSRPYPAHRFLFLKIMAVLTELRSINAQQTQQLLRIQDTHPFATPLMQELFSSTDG

As to `O=C(O)COc1ccccc1`, the result in test [1], in test [3] and in test [5] was inactive. Also, the Potency result in test [2], in test [4], in [6], in test [7], in [9] and in test [10] was “inactive” in each case. The max activation in test [8] was -1.4% (inactive).

With `Cc1cccc(C)c1N`, the compound was called inactive in [1], in test [3] and in test [5]. Besides, the Potency result in test [2], in test [4] and in test [7] was “inactive” each time.

For `Nc1ccc([As](=O)(O)O)cc1`, the result in [1], in test [3] and in test [5] was inactive. Also, the Potency entry in test [2], in test [4], in test [6], in test [7], in [9] and in test [10] was “inactive” in each case. In test [8], the max activation is -1.25% (inactive).

Take `O=C(O)Cc1ccccc1`: the outcome in test [1], in [3] and in test [5] was inactive. The Potency entry in test [2], in test [4] and in test [7] was “inactive” in each case.

As to `ClC(Cl)c1ccccc1`, the result in [1], in test [3] and in test [5] was inactive. The Potency result in test [2], in [4] and in [7] was “inactive” throughout.

Regarding `CC12CC1(C)C(=O)N(c1cc(Cl)cc(Cl)c1)C2=O` (stereo unspecified), the result in test [1], in test [3] and in test [5] was inactive. Besides, the Potency entry in test [2] and in test [4] was “inactive” in each case. Also, the Potency in test [7] was 60.9 µM (active) and 24.3 µM (active).

For `CCNc1nc(Cl)nc(NC(C)C)n1`, the outcome in test [1], in [3] and in test [5] was inactive. Besides, the Potency entry in test [2] and in test [4] was “inactive” throughout. Further, in test [7], the Potency was 67.8 µM (active) and 61.1 µM (active).

For the compound `Cl/C=C/Cl`, the call in [1], in test [3] and in [5] was inactive. The Potency result in [2] and in test [4] was “inactive” each time. Further, in [7], the Potency entry is “inactive and 29.6 µM (active)”.

For the compound `C=CC(=O)OCCCCCC(C)C`, the result in test [1], in [3] and in test [5] was inactive. For the same compound, the Potency entry in test [2], in test [4] and in test [7] was “inactive” each time.

Take `CCOP(=S)(OCC)Oc1cc(C)nc(C(C)C)n1`: the result in test [1], in test [3] and in [5] was inactive. For the same compound, the Potency entry in test [2], in test [4], in test [6], in [9] and in test [10] was “inactive” throughout. In test [8], the max activation is 0.813% (inactive).

Turning to `CNC(=O)Oc1cccc2ccccc12`, the compound was classed as inactive in test [1], in test [3] and in test [5]. Besides, the Potency result in test [2], in test [4], in [6] and in [10] was “inactive” throughout. In addition, the Potency is 68 µM (active) and inactive in [7]; 3.16 µM (active) in test [9]. For the same compound, the max activation in test [8] is -0.0164% (inactive).

Consider `CNC(=O)O/N=C/C(C)(C)SC`, for which the compound was classed as inactive in [1], in test [3] and in [5]. Further, the Potency entry in test [2] and in test [4] was “inactive” in each case. Besides, in test [7], the Potency was 69.2 µM (active) and inactive.

With `COP(=S)(OC)Oc1ccc(SC)c(C)c1`, the compound was classed as inactive in [1], in [3] and in test [5]. In addition, the Potency entry in test [2], in test [4], in [6], in test [9] and in [10] was “inactive” each time. The Potency in test [7] was 60.4 µM (active) and 37.6 µM (active). The max activation in [8] was 1.15% (inactive).

In the case of `Sc1ccccc1`, the compound was classed as inactive in test [1], in test [3] and in [5]. Also, the Potency result in [2], in test [4] and in [7] was “inactive” throughout.

On to `ClCCOCCCl`, for which the compound was classed as inactive in test [1], in test [3] and in test [5]. For the same compound, the Potency result in test [2], in test [4] and in [7] was “inactive” throughout.

For the compound `O=C(O)C(Br)Br`, the compound was classed as inactive in test [1], in [3] and in [5]. Besides, the Potency entry in test [2], in test [4] and in [7] was “inactive” in each case.

With `Nc1ccc(N)cc1`, the result in test [1], in test [3] and in [5] was inactive. In addition, the Potency in test [2] is 54.5 µM (active) and inactive; in test [4], 48.8 µM (active) and 54.5 µM (active); in test [6], 54.5 µM (active) and inactive; in test [7] it was 54.5 µM (active) [middle of 4 runs]; in test [10], 25.1 µM (active).

For `CNc1cnn(-c2cccc(C(F)(F)F)c2)c(=O)c1Cl`, the outcome in test [1], in test [3] and in test [5] was inactive. Also, the Potency entry in test [2] and in test [4] was “inactive” each time. In addition, the Potency in test [7] is 46.8 µM (active) and 34.4 µM (active).

Regarding `OC[C@@H](O)[C@H]1O[C@@H]2O[C@H](C(Cl)(Cl)Cl)O[C@@H]2[C@H]1O`, the outcome in [1], in [3] and in test [5] was inactive. Also, the Potency result in [2], in test [4], in test [6], in test [7], in test [9] and in test [10] was “inactive” in each case. For the same compound, the max activation in [8] is -1.13% (inactive).

For `CC(=O)/C=C/c1ccccc1`, the call in [1], in test [3] and in test [5] was inactive. In addition, the Potency entry in test [2], in [4] and in test [7] was “inactive” in each case.

As to `Nc1nc(N)nc(NC2CC2)n1`, the result in [1], in test [3] and in test [5] was inactive. Moreover, the Potency entry in test [2], in [4], in [6], in test [7], in test [9] and in test [10] was “inactive” each time. The max activation in test [8] was -4.09% (inactive).

Consider `Cc1cc(O)ccc1Cl`, for which the compound was called inactive in [1], in test [3] and in [5]. The Potency entry in [2], in test [4], in test [6], in test [7], in test [9] and in [10] was “inactive” each time. The max activation in test [8] is -2.1% (inactive).

Regarding `CCOP(=S)(OCC)Oc1ccc([N+](=O)[O-])cc1`, the compound was classed as inactive in test [1], in test [3] and in test [5]. In addition, the Potency result in [2] and in [4] was “inactive” in each case. Moreover, the Potency in test [7] is 49.2 µM (active).

`O=C/C=C/c1ccccc1`: the outcome in test [1], in [3] and in [5] was inactive. The Potency entry in [2], in test [4], in test [6], in test [9] and in test [10] was “inactive” throughout. Also, the max activation in test [8] is 2.2% (inactive).

On to `CCCCC(CC)C(=O)Cl` (stereo unspecified), for which the call in test [1], in test [3] and in test [5] was inactive. Besides, the Potency entry in test [2], in test [4] and in test [7] was “inactive” each time.

On to `O=[N+]([O-])c1ccc(Cl)c(Cl)c1`, for which the outcome in [1], in test [3] and in test [5] was inactive. Further, the Potency entry in test [2], in test [4] and in test [7] was “inactive” in each case.

Take `CC(C)CCCCCCOC(=O)c1ccccc1C(=O)OCCCCCCC(C)C`: the compound was classed as inactive in [1], in test [3] and in [5]. Besides, the Potency entry in test [2], in [4] and in test [7] was “inactive” each time.

As for `CNC(=O)O/N=C/C(C)(C)S(C)=O` (stereo unspecified), the call in [1], in test [3] and in test [5] was inactive. Besides, the Potency result in test [2] and in [7] was “inactive” in each case. Besides, the Potency in test [4] is 49.2 µM (active) and inactive.

For the compound `CNC(=O)O/N=C/C(C)(C)S(C)(=O)=O`, the call in test [1], in test [3] and in test [5] was inactive. Besides, the Potency entry in [2], in [4] and in test [7] was “inactive” each time.

On to `COc1nc(NC(C)C)nc(NC(C)C)n1`, for which the outcome in test [1], in test [3] and in test [5] was inactive. In addition, the Potency result in test [2] and in test [4] was “inactive” throughout. Moreover, the Potency in test [7] is 30.7 µM (active) and 54.5 µM (active).
